The record followed here is PubChem BioAssay (NCI).

The panel holds about 83,000 compounds, 20% with a hit somewhere; the sample as a whole holds those more often.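 Results are percent growth after 48 hours of single-concentration exposure. 100 means growth as in untreated cells, lower positive values show inhibition; negative values down to -100 show cell death.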 The source made the active and inactive calls. Rule for the calls: active = growth percent below 10; inactive = the rest.

This assay has as its system ACHN renal. As to the kind of experiment: NCI-60 one-dose screen, 48 h (100 = growth as untreated, 0 = no growth, -100 = all killed). Conditions: 10 µM unless noted.
On to `CC(=O)OC[C@]12CC[C@@H]([C@@H](C)c3nnc(-c4ccncc4)o3)[C@@H]1[C@H]1CC[C@@H]3[C@@]4(C)CC[C@H](OC(C)=O)C(C)(C)[C@@H]4CC[C@@]3(C)[C@]1(C)CC2`, for which the growth is 80.8% (inactive).
On to `CN(Cc1ccccc1)c1nc(Cl)c(C2CC(c3ccccc3)=NN2c2ccccc2)s1` (configuration not stated), for which the growth was 102% (inactive).
As to `CSc1nc(C)c([N+](=O)[O-])c(N)n1`, the growth is 112% (inactive).
Consider `CN1CCN(Cc2ccc(NC(=O)c3cncc(C#Cc4cnc(N)c5ccc(F)cc45)c3)cc2C(F)(F)F)CC1`, for which the growth was 6.63% (active).
As to `CN1CCN(C(=O)[C@@]2(C)CC[C@]3(C)CC[C@]4(C)C(=CC[C@@H]5[C@@]6(C)CCC(=O)NC(C)(C)[C@@H]6CC[C@]54C)[C@@H]3C2)CC1`, the growth was 69.9% (inactive).
With `COc1ccc(/C=C2\CN(C(=O)C(Cl)Cl)C/C(=C\c3ccc(OC)cc3)C2=O)cc1`, the growth was -58.3% (active).
With `O=C(NNc1cnccn1)c1nc2cc(F)ccc2n2cccc12` the figure was 7.64% (active); with `COc1cc(/C=C2\CN(S(=O)(=O)c3ccccc3)C/C(=C\c3cc(CN4CCCCC4)c(O)c(OC)c3)C2=O)cc(CN2CCCCC2)c1O`, 27.9% (inactive); with `COc1ccc(/C=C/C(c2cc(OC)c(OC)c(OC)c2)n2ccnc2)cc1O` (configuration not stated), 46.3% (inactive).
As for `C/C=C(/C)n1cnc2c(Nc3ccccn3)nc(Cl)nc21`, the growth is 99.9% (inactive).
On to `Oc1ccc(/C=C/c2ccc(O)cc2)cc1`, for which the growth was 11% (inactive).
In the case of `C#CCOc1cccc(-c2ncnc3cc(NC(=O)C=C)ccc23)c1`, the growth is 25.5% (inactive).
